Screens: PubChem, National Center for Advancing Translational Sciences (NCATS)
ELG1 DNA repair: qHTS screen for small molecules that inhibit ELG1-dependent DNA repair in human embryonic kidney (HEK293T) cells expressing luciferase-tagged ELG1 | 2.3% of 330,000 active | HEK293T ELG1-luciferase reporter, luminescence, 16 h; DNA damage induced by 5-fluorouridine | Potency, µM (doses to about 46.1 µM), actives largely listed as inhibitors; also: nearly all actives have a fitted effect of over 55% in size
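5-Fluorouridine DNA damage + compound/DMSO, 2,000 cells/well, 16 h, 37 °C/5% CO2. ONE-Glo, 30 min RT, luminescence. Readout = decrease in reporter signal.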
Rab9 prom act: qHTS Assay for Rab9 Promoter Activators | Huh7 Rab9 promoter-luciferase reporter, luminescence, 24 h | Potency, µM (series often up to 9.22 µM), usual class: activators | 2.8% of 320,000 active | AID 485297, 2010; also: nearly all actives have a fitted effect of over 60% in size
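Using Huh7 cells stably transfected with Rab9 promoter–luciferase, compounds were incubated 24 h at 37 °C, 5% CO2; luciferase luminescence was read 10 min after reagent addition.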
NPC1 promoter act: qHTS Assay for NPC1 Promoter Activators; Huh7 NPC1 promoter luciferase reporter, 24 h; Potency, µM (highest dose often 9.22 µM), most hits filed as activators; 2.4% of 320,000 active; AID 485313, 2010; also: nearly all actives have a fitted effect of over 60% in size
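Stably transfected Huh7 (NPC1 promoter→luciferase), 1500 cells/well in Opti-MEM + 10% FBS, 2 h settle, then compound 24 h at 37 °C. Luminescence after 10 min with Amplite reagent.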
ELG1 genotox: qHTS screen for small molecules that induce genotoxicity in human embryonic kidney (HEK293T) cells expressing luciferase-tagged ELG1; HEK293T ELG1-luciferase reporter, luminescence, 16 h; Potency, µM (highest dose often 46 µM), actives largely listed as activators; 1.3% of 330,000 active; AID 504466, 2011; also: nearly all actives have a fitted effect of over 60% in size
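16 hr compound incubation (37 °C, 5% CO2) of HEK293T cells carrying luciferase-tagged ELG1; luciferase then measured by ONE-Glo luminescence after 30 min at RT.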
SMN2 splice enh: qHTS Assay for Enhancers of SMN2 Splice Variant Expression; HEK293 SMN2-luciferase splicing reporter, luminescence, 30-36 h; Potency, µM (series often up to 46.1 µM), actives largely listed as activators; 2.8% of 210,000 active; also: nearly all actives have a fitted effect of over 55% in size
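qHTS luciferase splicing reporter: luminescence rises when SMN2 exon 7 is included in transfected HEK293 cells. Compound exposure lasted 30-36 h at 37C, with 4.5 mM final sodium butyrate as control, followed by a ONE-Glo read.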
FLuc counter: qHTS profiling assay for firefly luciferase inhibitor/activator using purifed enzyme and Km concentrations of substrates (counterscreen for miR-21 project); purified FLuc, Km substrates, luminescence inhibition; Potency, µM (highest dose often 57.5 µM), actives largely listed as inhibitors; 6.9% of 360,000 active; AID 588342, 2011; also: nearly all actives have a fitted effect of over 55% in size
Target sequence (P08659 whole entry, looked up): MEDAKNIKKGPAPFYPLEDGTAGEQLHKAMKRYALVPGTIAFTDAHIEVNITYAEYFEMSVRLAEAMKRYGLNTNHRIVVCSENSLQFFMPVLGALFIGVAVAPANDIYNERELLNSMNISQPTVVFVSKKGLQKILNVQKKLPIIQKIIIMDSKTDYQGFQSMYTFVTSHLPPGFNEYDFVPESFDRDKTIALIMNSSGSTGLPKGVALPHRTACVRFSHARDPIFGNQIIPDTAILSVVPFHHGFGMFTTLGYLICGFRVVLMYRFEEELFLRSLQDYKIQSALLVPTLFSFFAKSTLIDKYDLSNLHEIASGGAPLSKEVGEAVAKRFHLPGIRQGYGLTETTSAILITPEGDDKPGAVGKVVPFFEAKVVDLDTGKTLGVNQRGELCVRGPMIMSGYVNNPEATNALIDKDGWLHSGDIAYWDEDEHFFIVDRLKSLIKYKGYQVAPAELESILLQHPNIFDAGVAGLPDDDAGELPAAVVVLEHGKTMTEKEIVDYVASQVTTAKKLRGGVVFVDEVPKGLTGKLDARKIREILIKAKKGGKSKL
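Purified P. pyralis luciferase (10nM final) with 10uM D-luciferin and 10uM ATP (Km levels) in 50mM Tris acetate pH 7.5, 10mM Mg acetate, 0.01% Tween-20, 0.05% BSA; qHTS 6-point titration, ~60 µM downward; luminescence read.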
Numbers stand for hits; . = inactive; ? = inconclusive; / = not tested or not shown; [ ] = another dose, or the depositor's remark. Most compounds without a hit are left out; they make up all but 9.4% or so of the library. Calls follow the shape of the dose curve; as a rule, active = well fitted curve in the direction sought with a large enough effect; inconclusive = small, poorly fitted or top-dose-only effect, or another doubt; inactive = no such curve, though single readings can be large; an effect the other way counts as inactive or inconclusive.

SMILES	ELG1 DNA repair	Rab9 prom act	NPC1 promoter act	ELG1 genotox	SMN2 splice enh	FLuc counter
COc1ccc(N2Cc3cccc(C(=O)Nc4ccc(C(C)C)cc4)c3C2=O)cc1	/	/	/	/	?	0.27µM
CSc1ccc(CCNC(=O)CCc2c(C)nc3c4cccnc4nn3c2C)cc1	/	/	/	/	.	.
CCOC(=O)CSc1nc2cc(C)cc(C)c2cc1C#N	.	?	?	.	.	.
CC(C)c1ccc(NC(=O)COC(=O)C2CCCCC2)cc1	?	.	.	.	/	1.2µM
c1ccc(SCc2cc(-c3ccccc3)no2)cc1	?	2.51µM	3.55µM	?	.	8.49µM
Cc1ccn2cc(-c3cccc(S(=O)(=O)N4CC(C)OC(C)C4)c3)nc2c1 (stereo not drawn)	.	.	.	.	/	?
Cc1ccc(CN2C(=O)c3ccccc3Sc3ccc(C(=O)NC4CCCCC4)cc32)cc1	/	/	/	/	/	.
O=C(NC(=S)NCCO)c1sc2ccccc2c1Cl	?	2.8µM	?	?	13µM	6µM
CCN(Cc1ccccc1)Cc1c(O)ccc2c(=O)c(-c3ccccc3OC)c(C(F)(F)F)oc12	/	/	/	/	.	.
CCN1CCc2nc3sc(C(=O)N4CCc5ccccc5C4)c(N)c3cc2C1	.	.	.	.	/	?
S=c1nc(COc2ccccc2)[nH]c2ccccc12	?	?	?	.	/	23.9µM
NC(=O)NCCS[C@H]1CCCC[C@@H]1O	/	/	/	/	.[9.22 µM]	/
Cc1ccc(-c2nc3c4ccccc4ccn3c2CN2CCCCC2)cc1	.	.	.	.	/	?
Cc1nn(C)cc1/C=C/C(=O)c1ccc(O)cc1	?	?	?	20.6µM	.[1.84 µM]	13.5µM
O=C1NC(c2cccs2)Nc2sc3c(c21)CCCC3 (stereo not drawn)	?	3.55µM	2.82µM	.	?	6.75µM
CC(C)c1nn2c(=O)cc(COC(=O)c3cccc(NC(=O)c4ccccc4F)c3)nc2s1	/	/	/	/	/	.
Cc1ccccc1Cn1c(=O)n(CCc2ccccc2)c(=O)c2c(C)c(C)sc21	/	/	/	/	.	.
CCc1cccc(NC(c2nnc(-c3ccccc3)o2)c2ccc(F)cc2Cl)c1 (stereo not drawn)	/	/	/	/	/	.
COc1ccccc1C(=O)Nc1nc(N)n(-c2ccccc2)n1	?	.	.	.	.	12µM
O=c1[nH]c(CSc2nc3ccccc3[nH]2)nc2c1cnn2-c1ccccc1	12µM	.	.	.	.[1.84 µM]	?
O=C(CCn1c2c(c3ccccc31)CCCC2)NNC(=O)c1ccccc1C(=O)O	?	.	.	.	/	26.9µM
COc1ccccc1/C=N\Nc1ccccc1[N+](=O)[O-]	?	2µM	?	9.2µM	/	1.9µM
N#C/C(=C\c1ccccc1O)C(=O)Nc1ccccn1	.	.	.	.	/	4.8µM
Cc1nc2c(-c3ccc(F)cc3)cnn2c(N)c1-c1ccccc1	?	.	.	0.58µM	/	0.239µM
CCCOc1ccc(C(=O)Nc2ccc(CN3CCOCC3)cc2)cc1	.	.	.	.	/	13µM
SMILES	ELG1 DNA repair	Rab9 prom act	NPC1 promoter act	ELG1 genotox	SMN2 splice enh	FLuc counter
COc1cccc(CN(C)C(=O)c2ccc(OCC(=O)Nc3cccc(C(F)(F)F)c3)c(OC)c2)c1	15µM	.	.	.	/	.
CC(C)(C)c1ccc(OCC(=O)N(Cc2ccco2)Cc2ccccc2F)cc1	/	/	/	/	.	.
Cc1cccc(C)c1N=C1NN=C(c2ccccc2F)CS1	.	.	.	.	/	.
Cc1nn(-c2cc(C(F)(F)F)ccc2Cl)c2nc(C(Cl)(Cl)Cl)[nH]c(=O)c12	21µM	.	.	.	/	.
CC(C)[C@](N)(C(=O)O)c1ccccc1	/	/	/	/	.[9.22 µM]	/
O=C(C1CCCN(c2ncnc3c2nc2n3CCCCC2)C1)N1CCN(c2cccc(Cl)c2)CC1 (stereo not drawn)	8.2µM	.	.	.[9.26 µM]	/	.
CC(C)c1nn2c(=O)cc(COC(=O)c3ccccc3NC(=O)C3CCCCC3)nc2s1	/	/	/	/	/	.
CCOC(=O)c1oc2ccc(CNC3CCCCC3)c(Cl)c2c1C	.	.	.	.	.	.
COc1cc(/C=C/c2nc3ccccc3c(=O)[nH]2)cc(Cl)c1O	?	.	.	.	/	.
CCC(=O)NC(=S)Nc1ccc2oc(-c3ccc(OC)cc3)nc2c1	?	?	2µM	16µM	7.9µM	.
Cc1nc(-c2ccc(NC(=O)Cc3ccccc3)cc2)cs1	?	?	?	.	/	8.49µM
Cc1ccc(-c2cc3nc(-c4ccccc4)cc(N)n3n2)cc1	?	1.8µM	?	?	7.1µM	?
O=C(Nc1cccc(/C=C/c2nc3ccccc3c(=O)[nH]2)c1)c1ccccc1Cl	?	?	?	.	/	.
COc1cccc(Nc2nc(NCCO)c3ccccc3n2)c1	16.4µM	.	.	.	.	?
COc1ccc(CCn2c3c(c(=O)[nH]c2=O)C(NC(=O)c2ccccc2OC)(C(F)(F)F)C(=O)N3)cc1OC (stereo not drawn)	/	/	/	/	.	.
COc1ccc(Nc2nnc(SCC(=O)NC3CC3)s2)cc1	?	.	.	.	/	19µM
COc1cc(/C=C2\SC(=S)N(NC(=O)c3ccc(O)c(OC)c3)C2=O)ccc1O	?	.	.	.	/	1.3µM
O=C(NCCc1ccccc1)c1ccc(Cl)c([N+](=O)[O-])c1	?	.	.	.	?	?
Cc1c(CNCCCc2ccccc2)c(C(=O)O)c(C)n1Cc1cccc(Cl)c1	/	/	/	/	.	.
CCC(CC)c1nnc(NC(=O)c2ccc3ccccc3n2)s1	?	?	?	?	12.6µM	5.36µM
COc1ccc(-c2nc(CNC(=O)Nc3ccccc3)c(C)o2)cc1	/	/	/	/	/	.
Nc1ccc([N+](=O)[O-])c(N)c1	/	/	/	/	.	/
CC(=O)c1c(C)[nH]c(C(=O)OCC(=O)Nc2nnc(-c3ccccc3)o2)c1C	?	.	.	.	/	21µM
CCc1ccc(/C=N/NC(=O)c2cc(-c3cccc([N+](=O)[O-])c3)n[nH]2)cc1	?	.	.	.	/	.
CC1(C)Oc2ccc(C#N)cc2[C@@H](OC2=CC(=O)CC2)[C@@H]1O	/	/	/	/	.	/
CC(=O)Nc1ccc(N/C=C/C(=O)c2ccccc2)cc1	?	2.82µM	1.58µM	?	/	4.78µM
Cc1ccc(C)c(Cn2nnc(C(=O)NCc3ccccc3)c2N)c1	/	/	/	/	.	.
Cn1c(/N=C/c2cccs2)nc2ccccc21	.	.	.	.	.	1.1µM
CCCCC(=NCCc1c(C)[nH]c2ccc(OC)cc12)C1=C(O)CC(c2ccccc2)CC1=O (stereo not drawn)	10.3µM	.	.	.	.	.
